Bioassay records as filed in PubChem.
gsp antagonist = qHTS for Antagonists of gsp, the Etiologic Mutation Responsible for Fibrous Dysplasia/McCune-Albright Syndrome: qHTS | gsp-mutant cells, cAMP HTRF, 30 min | Potency, µM (highest dose often 76.9 µM), for the others: at the top dose activity change, negative = inhibition, hits mostly inhibitors | 340,000 tested, 0.4% active; calls by dose curve; cell line not stated here;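 note: intracellular cAMP measured with PDE inhibitor Ro 20-1724 present during compound exposure; potency is the fitted concentration of half-maximal effect; % is set by controls: 0 for no effect and ±100 for the full control effect; nearly all actives have a fitted effect of over 65% in size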
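Cells in G418 medium, seeded 16-24 h, 37C; buffer exchange to DPBS + 1 mM CaCl2, 0.5 mM MgCl2, 0.05% BSA; cpds in DMSO + […] (300 uM stock), 30 min 37C; HTRF cAMP detection.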
RXFP1 antagonist = qHTS Assay for Antagonists of the Relaxin Receptor RXFP1; Relaxin receptor 1 (Homo sapiens), Q9HBX9; HEK293-RXFP1, relaxin-stimulated cAMP HTRF, 30 min; active compounds read low; activity change, negative = inhibition, % at 57.5 µM; 350,000 tested, 0.59% active;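 active = activity change of -60% or lower, but not beyond a set lower limit; inconclusive = change between -60% and -40%, or beyond the set limit; inactive = change above -40%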; note: % is set by controls: 0 for no effect and ±100 for the full control effect
Target sequence (Q9HBX9 whole entry, looked up): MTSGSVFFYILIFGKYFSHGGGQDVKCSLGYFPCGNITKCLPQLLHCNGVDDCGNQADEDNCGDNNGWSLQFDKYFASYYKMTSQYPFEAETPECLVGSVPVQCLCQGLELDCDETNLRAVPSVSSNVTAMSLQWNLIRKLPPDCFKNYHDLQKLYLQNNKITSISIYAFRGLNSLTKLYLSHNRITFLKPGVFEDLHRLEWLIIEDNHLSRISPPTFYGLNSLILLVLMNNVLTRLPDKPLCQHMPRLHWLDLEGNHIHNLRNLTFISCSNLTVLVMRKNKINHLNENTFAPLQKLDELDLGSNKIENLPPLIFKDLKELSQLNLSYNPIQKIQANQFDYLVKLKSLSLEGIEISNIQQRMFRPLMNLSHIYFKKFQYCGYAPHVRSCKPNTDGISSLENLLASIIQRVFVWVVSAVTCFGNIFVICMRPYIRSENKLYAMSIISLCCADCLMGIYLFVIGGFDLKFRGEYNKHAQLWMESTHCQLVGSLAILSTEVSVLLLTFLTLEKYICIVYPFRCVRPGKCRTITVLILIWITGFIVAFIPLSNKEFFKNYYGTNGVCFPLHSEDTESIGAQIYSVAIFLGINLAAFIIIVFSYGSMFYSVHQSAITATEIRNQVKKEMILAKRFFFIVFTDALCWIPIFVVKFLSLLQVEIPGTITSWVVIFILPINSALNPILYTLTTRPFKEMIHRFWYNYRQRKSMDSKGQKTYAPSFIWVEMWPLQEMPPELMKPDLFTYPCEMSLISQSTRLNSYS
gsp agonist = qHTS for Agonist of gsp, the Etiologic Mutation Responsible for Fibrous Dysplasia/McCune-Albright Syndrome: qHTS. gsp mutant cells, cAMP HTRF, 30 min. 340,000 tested, 0.13% active. Potency, µM (series often up to 76.9 µM), without a hit: at the top dose activation (cAMP increase), usual class: activators; active = well fitted activation curve with a large enough effect; inconclusive = small, poorly fitted or top-dose-only effect, or another doubt; inactive = no such curve, though single readings can be large or run the other way; cell line not stated here;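 note: phosphodiesterase inhibitor Ro 20-1724 added with compounds to block cAMP breakdown; potency is the fitted concentration of half-maximal effect; nearly all actives have a fitted effect of over 60% in size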
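Cells stably selected in G418 were plated at 2000/well, grown 16-24 hr, then given compounds in DMSO with the PDE inhibitor […] (300 uM solution added) for 30 min at 37C; cAMP was read by HTRF.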
RXFP1 ag = qHTS Assay for Agonists of the Relaxin Receptor RXFP1; AID 2676, 2010; 370,000 tested, 0.3% active; Potency, µM (doses to about 57.5 µM), for the others: at the top dose activation, hits mostly activators; Relaxin receptor 1 (Homo sapiens), Q9HBX9; HEK293T-RXFP1 cAMP TR-FRET, 30 min; response scale: percent of porcine relaxin response, buffer zero; active = well fitted activation curve with a large enough effect; inconclusive = small, poorly fitted or top-dose-only effect; note: potency is the fitted concentration of half-maximal effect; % is set by controls: 0 for no effect and ±100 for the full control effect; nearly all actives have a fitted effect of over 60% in size
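cAMP rise read by TR-FRET after 30 min, 37C compound exposure (up to 58 uM) in RXFP1-transfected HEK293 cells with Ro 20174 present. EC50 from Hill-equation fits, with 29 nM porcine relaxin as 100% and buffer as basal.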
An asterisk follows results filed as active; ? = inconclusive; · = no result given; ! = not confirmed by another sample; [ ] = dose if it differs, or a comment. Rows were chosen to be rich in hits. Some 0.9% of all compounds tested hit in one or more screens of this group.

SMILES | gsp antagonist | RXFP1 antagonist | gsp agonist | RXFP1 ag
CC(CC(=O)N1CCN(c2cccc(Cl)c2)CC1)S(=O)(=O)c1ccc2c(c1)NC(=O)CO2 (configuration not stated) | 28µM* | -13 | -20% | 1%
CCC(C(=O)OCCN1CCOC(c2ccccc2)C1C)c1ccccc1 (configuration not stated) | · | -37 | · | ·
Cc1cnc2cc(Cl)ccc2c1SCC(=O)O | -5% | 11 | 10µM* | 21%
COc1cccc(C2CC(=O)Nc3c2c(=O)n(C)c2nc4ccccc4n32)c1OC (configuration not stated) | · | · | · | -2%
C[C@H](N)C(=O)N[C@@H](C)C(=O)NC1[C@H]2CN(c3nc4c(cc3F)c(=O)c(C(=O)O)cn4-c3ccc(F)cc3F)C[C@@H]12 (some centres not stated) | · | -5 | · | ·
O=C(CCCl)NCc1ccccc1 | · | 21 | · | ·
CCOc1ccc(CN2C(=O)c3ccccc3Sc3ccc(C(=O)NC4CCC(C)CC4)cc32)cc1 (configuration not stated) | · | · | · | -1%
CC1CCC(C(C)C)C(OC(=O)Cn2c(-c3ccc(Br)cc3)[n+](C)c3ccccc32)C1 (configuration not stated) | 7% | -81*! | 0%[15.4 µM] | 0%
COc1ccc(S(=O)(=O)N(CC(=O)NCc2cccnc2)Cc2ccccc2)cc1 | 11µM* | -3 | 1%[15.4 µM] | 0%
c1ccc(CC(Nc2ccccn2)c2ccccc2)cc1 (configuration not stated) | -2% | -60* | -4%[15.4 µM] | 0%
Cc1cc(C)c(S(=O)(=O)N2CCN(c3ccccn3)CC2)c(C)c1 | -15% | -95* | 8%[15.4 µM] | -1%
C=CCOc1cccc(C2/C(=C(\O)c3ccc4c(c3)OCCO4)C(=O)C(=O)N2CCN2CCOCC2)c1 (configuration not stated) | 17% | 56 | ? | 25µM*
C#CC1(O)CC[C@H]2[C@@H]3CCC4=CCCC[C@@H]4[C@H]3CC[C@@]21C (some centres not stated) | · | 7 | · | ·
O=C(Nc1nc(-c2ccc(F)cc2)cs1)c1cccc(N2C(=O)CCC2=O)c1 | ? | -22 | -34% | 5%
c1ccc(N2CC3CCc4ccccc4C3=N2)cc1 (configuration not stated) | 9% | 5 | 10µM* | 19%
O=C1Cc2cc(CCN3CCN(c4nsc5ccccc45)CC3)c(Cl)cc2N1 | · | -107* | · | 4%
COc1ccc(Oc2ccc(/C=C/C(=O)c3ccc(O)cc3)cc2[N+](=O)[O-])cc1 | -22% | -64* | 5% | -2%
COc1ccc(CNC(=O)CCCn2nc(C)n3ccnc3c2=O)cc1 | 5% | 9 | ? | ?
CC(C)OCCCN1C(=O)c2[nH]nc(-c3ccccc3O)c2C1c1ccccc1F (configuration not stated) | · | ? | · | 1%
Cc1nc(Nc2ccc(Cl)cc2Cl)sc1C(=O)Nc1ccccc1 | ? | -13 | -5%[15.4 µM] | 0%
COC(=O)c1ccc2nc(NC(=O)C(C)(C)C)sc2c1 | -25% | -85* | -3%[15.4 µM] | 0%
CCOc1ccc(-c2nonc2NC(=O)COc2ccccc2)cc1 | · | 2 | · | 1%
CC1C/C(=C/c2ccccn2)C(=O)/C(=C/c2ccccn2)C1 (configuration not stated) | -18% | -75* | 0%[15.4 µM] | 0%
COc1ccc(C2c3ccc4ccccc4c3Oc3ncn(CCO)c(=N)c32)cc1 (configuration not stated) | 2% | -12 | ? | -1%
COc1ccccc1C1CCN(c2cc(O)ccc2[N+](=O)[O-])CC1 | 32µM* | -11 | -6%[15.4 µM] | -2%
SMILES | gsp antagonist | RXFP1 antagonist | gsp agonist | RXFP1 ag
Cc1ccc2nc(-c3ccccc3)cc(C(=O)N(C)CC(=O)Nc3ccccc3Br)c2c1 | ? | -75* | 11%[15.4 µM] | 0%
CCOC(=O)c1ccc(NC(=O)c2csc3c2CCCC3)cc1 | · | -93* | · | -2%
C=C(C)C(=O)OCC(O)CO (configuration not stated) | · | 10 | · | ·
O=C(Nc1nc(-c2nc3ccccc3s2)cs1)C1COc2ccccc2O1 (configuration not stated) | -22% | · | 11µM* | 21%
COc1ccc(C2c3ccc4ccccc4c3Oc3ncn(CCN(C)C)c(=N)c32)cc1 (configuration not stated) | 5% | -108* | 7% | 2%
Cc1sc2c(c1C)c(=O)n(-c1ccc(Cl)cc1)c(=O)n2CC(=O)c1ccccc1 | · | -3 | · | 4%
COc1ccc(CNC(=O)c2ccc3c(=O)n(CCCN4CCCC4=O)c(=S)[nH]c3c2)cc1 | -8% | -116* | 16%[15.4 µM] | 6%
CCn1c(=O)cc(SCC(=O)NCCCN2CCN(c3ccc(F)cc3)CC2)c2ccccc21 | -6% | 38 | 22µM* | 11%
O=C(CP(=O)(c1ccccc1)c1ccccc1)N/N=C/c1cc(Br)cc(Br)c1O | -27% | -71* | 2%[15.4 µM] | 3%
O=C(Nc1cc(-c2nc3cc(Cl)ccc3o2)ccc1Cl)c1cc2ccccc2o1 | · | · | · | 4%
CCOC(=O)c1cccc(NC(=O)c2cc3sccc3n2C)c1 | 35µM* | -5 | -2% | 0%
Cc1ccc(CCNC(=O)c2ccc(CNS(=O)(=O)c3ccc(F)cc3)cc2)cc1 | · | -71* | · | -1%
CC(C)CCNC(=O)c1cc(-c2cccnc2)nc2ccc(S(=O)(=O)N3CCC(C)CC3)cc12 | · | -9 | · | ?
O=C1CC(c2cccc([N+](=O)[O-])c2)c2c(ccc3ccccc23)N1 (configuration not stated) | 40µM* | -7 | 8% | 0%
CCOc1cc2[nH]c(=S)n(CCCC(=O)NCc3ccco3)c(=O)c2cc1OCC | 11% | ? | 29% | 1%
CCc1ccc(NS(=O)(=O)c2ccc(C(=O)N(C)C)s2)cc1 | · | · | · | -3%
Cn1c(=O)c2sccc2n2c(CCCC(=O)NCCc3ccc(S(N)(=O)=O)cc3)nnc12 | 2% | 20 | 52%[15.4 µM] | 28µM*
Cc1nn(-c2ccc(F)cc2)c(Cl)c1/C=C(\CC(=O)O)c1nc2ccccc2s1 | 40µM* | 4 | 26% | 0%
COc1ccc(NC(=O)c2nnn(Cc3nc(-c4cc(OC)c(OC)c(OC)c4)oc3C)c2C)cc1Cl | · | · | · | -1%
CC(C)n1nc(-c2cc3cc(O)ccc3[nH]2)c2c(N)ncnc21 | · | -38 | · | ·
O=C(O)CSCC(=O)N1CCN(c2ccnc3cc(Cl)ccc23)CC1 | 13% | -13 | -57% | 2%
CC(C)c1ccc(N(C(=O)c2snc(C(N)=O)c2N)C(C(=O)NCC2CCCO2)c2ccc(N(C)C)cc2)cc1 (configuration not stated) | ? | -74* | -1%[15.4 µM] | ?
O=[N+]([O-])c1cccc(-c2nc3ccc([N+](=O)[O-])cc3[nH]2)c1 | -25% | 6 | ? | 19%
Cc1ccc(C)c(Cn2c(=O)cc(C)c3c(C)nn(C)c32)c1 | · | -26 | · | 2%
CCCCNC(C(=O)Nc1cccc(S(=O)(=O)N2CCOCC2)c1)c1ccccc1 (configuration not stated) | 11µM* | -1 | -1%[15.4 µM] | 2%
CCOc1ccc(NC(=O)CSc2nc(=O)[nH]c3c2CCC3)cc1 | · | 5 | · | 1%
CCOC(=O)c1nnn2c1nc(SCC(C)=O)c1ccccc12 | 18% | 22 | 26%[15.4 µM] | 16µM*
